SMILES strings stand for the structures. A number with no mark means an inactive call. Records with an inconclusive call do not appear. Activity calls are given as the source filed them. Unless noted, calls follow the shape of the dose curve; as a rule, active = well fitted curve in the direction sought with a large enough effect; inconclusive = small, poorly fitted or top-dose-only effect, or another doubt; inactive = no such curve, though single readings can be large; an effect the other way counts as inactive or inconclusive.

From PubChem BioAssay (NCATS) come the findings set out here.

A short description of experiment [1]: P-glycoprotein substrates identified in KB-8-5-11 adenocarcinoma cell line, qHTS therapeutic library screen (AID 1346987). Also: nearly all actives have a fitted effect of over 65% in size. As to activity change, negative = cytotoxicity: series mostly up to about 44 µM; % is scaled to controls: 0 for no effect and ±100 for the full control effect. The procedure, abridged:
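P-gp-mediated resistance screen: KB-8-5-11 cells treated 72 h with compounds in dose-response. CellTiter-Glo viability.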

The test system of experiment [2] is Zika virus NS2B-NS3 protease (unlinked complex). In words: Primary screen GU Rhodamine qHTS for Zika virus inhibitors: Unlinked NS2B-NS3 protease assay (AID 1347159). Also: nearly all actives have a fitted effect of over 60% in size. Also: potency is read from the fitted curve at half-maximal effect. As to activity change, negative = inhibition: % is scaled to controls: 0 for no effect and ±100 for the full control effect. The procedure, abridged:
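Noncovalent NS2B hydrophilic domain–NS3 protease domain complex (25 nM) preincubated 15 min at room temperature with compounds (up to 114 microM) in 10 mM Tris-HCl pH 8.0, 0.01% Tween 20; 1.5 microM Rhodamine110 substrate added, fluorescence change over 15 min fitted to Hill equation.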
(Quantitative high-throughput screening tests each substance at several concentrations.)

For experiment [3], the system named is Zika virus NS2B-NS3 protease (linked construct). In words: Primary screen NINDS Rhodamine qHTS for Zika virus inhibitors (AID 1347160). Also: nearly all actives have a fitted effect of over 55% in size. Also: potency is read from the fitted curve at half-maximal effect. The procedure, abridged:
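Purified linked NS2B-NS3 protease (NS2B hydrophilic domain joined to NS3 protease by flexible linker), 25 nM in 10 mM Tris-HCl pH 8.0, 0.01% Tween 20. Compounds titrated, 15 min preincubation at room temperature; 1.5 microM Rhodamine110 substrate, FITC fluorescence change over 15 min.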

For experiment [4], the target named is Peroxisome proliferator-activated receptor alpha (Homo sapiens) (UniProt Q07869). In words: qHTS assay for small molecule agonists of the peroxisome proliferator-activated receptor alpha (PPARalpha) signaling pathway (AID 651778). Also: % of control where 0% means no effect. The settings on record: PathHunter PPARalpha complementation, chemiluminescence, 6 h; hits give high values. The procedure, abridged: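 Enzyme-fragment complementation assay in which ligand-bound PPARalpha translocates and forms an active enzyme that generates chemiluminescence. Cells were plated overnight, exposed to compound for 6 hr at 37 C, and then given detection reagent for 60 min at room temperature.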
Peroxisome proliferator-activated receptor alpha (Homo sapiens), sequence (Q07869 whole entry, looked up, the tested form may be a part): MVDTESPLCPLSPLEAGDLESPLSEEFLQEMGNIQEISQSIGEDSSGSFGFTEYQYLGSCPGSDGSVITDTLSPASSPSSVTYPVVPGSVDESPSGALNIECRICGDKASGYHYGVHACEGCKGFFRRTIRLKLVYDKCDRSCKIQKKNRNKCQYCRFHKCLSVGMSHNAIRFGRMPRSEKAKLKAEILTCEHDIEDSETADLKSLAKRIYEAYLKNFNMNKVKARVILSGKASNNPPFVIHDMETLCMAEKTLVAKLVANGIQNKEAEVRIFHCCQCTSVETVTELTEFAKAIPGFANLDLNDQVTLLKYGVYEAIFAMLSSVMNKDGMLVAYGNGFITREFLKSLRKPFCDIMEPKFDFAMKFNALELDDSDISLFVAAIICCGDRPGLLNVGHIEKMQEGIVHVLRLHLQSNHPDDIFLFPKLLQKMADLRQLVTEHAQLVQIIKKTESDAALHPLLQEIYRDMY

In experiment [5] the target is Nuclear receptor ROR-gamma (Homo sapiens) (UniProt P51449). Kind of experiment: qHTS assay for small molecule antagonists of the retinoid-related orphan receptor gamma (ROR-gamma) signaling pathway (AID 651802).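 Also: CHO cells with doxycycline-induced ROR-gamma expression; series mostly up to about 92 µM; % is scaled to controls: 0 for no effect and ±100 for the full control effect; nearly all actives have a fitted effect of over 60% in size.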 The procedure, abridged: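 Antagonism is scored as a fall in luminescence from a RORE-luciferase reporter in CHO cells expressing ROR under a TET-inducible promoter, measured 16hr after doxycycline induction in the presence of compound.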
Nuclear receptor ROR-gamma (Homo sapiens), sequence (P51449 whole entry, looked up): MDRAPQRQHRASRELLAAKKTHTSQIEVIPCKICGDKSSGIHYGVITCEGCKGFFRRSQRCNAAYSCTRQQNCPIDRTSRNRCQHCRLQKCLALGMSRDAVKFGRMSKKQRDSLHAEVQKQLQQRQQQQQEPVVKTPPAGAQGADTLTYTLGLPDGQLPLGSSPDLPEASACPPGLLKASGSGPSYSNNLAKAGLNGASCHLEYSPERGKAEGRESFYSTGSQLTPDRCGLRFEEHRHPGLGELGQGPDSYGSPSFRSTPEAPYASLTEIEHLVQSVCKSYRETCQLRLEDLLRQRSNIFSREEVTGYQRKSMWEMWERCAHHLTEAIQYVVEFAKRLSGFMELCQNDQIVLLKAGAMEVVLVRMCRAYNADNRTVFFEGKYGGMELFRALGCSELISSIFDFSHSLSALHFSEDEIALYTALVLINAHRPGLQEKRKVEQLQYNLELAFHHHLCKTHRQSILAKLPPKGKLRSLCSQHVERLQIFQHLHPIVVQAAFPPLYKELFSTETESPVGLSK

Experiment [6] is described as follows: qHTS assay for small molecule agonists of the antioxidant response element (ARE) signaling pathway measured by Nrf2-dependant transcriptional activity (AID 720636; active = well fitted curve in the direction sought with a large enough effect in the repeat runs; an effect the other way counts as inactive or inconclusive; also: % of control where 0% means no effect). Put shortly:
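Nrf2-dependent transcription read as ONE-Glo luciferase signal from ARE-luc HepG2 reporter cells after 16 hr compound treatment at 37 C, 5% CO2, in assay medium with 1% dialyzed FBS.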

Experiment [7] can be described thus: qHTS assay for small molecule antagonists of the retinoid-related orphan receptor gamma (ROR-gamma) signaling pathway - cell viability counter screen (AID 720652; active = well fitted curve in the direction sought with a large enough effect in the repeat runs; an effect the other way counts as inactive or inconclusive;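 also: CHO reporter cells with doxycycline-induced ROR-gamma expression; series mostly up to about 92 µM; compound exposure lasted 16 hr before ATP read; % is scaled to controls: 0 for no effect and ±100 for the full control effect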). Put shortly:
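Cytotoxicity is quantified via intracellular ATP (CellTiter-Glo luminescence) in doxycycline-induced CHO ROR response element-luciferase reporter cells treated with compound for 16 hr at 37 C, 5% CO2.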

A short description of experiment [8]: qHTS assay for small molecule agonists of the antioxidant response element (ARE) signaling pathway measured by Nrf2-dependant transcriptional activity - cell viability counter screen (AID 720653; active = well fitted curve in the direction sought with a large enough effect in the repeat runs; an effect the other way counts as inactive or inconclusive; also: % is scaled to controls: 0 for no effect and ±100 for the full control effect). The settings on record: ARE-bla HepG2 viability, CellTiter-Glo ATP luminescence, 16 h; hits give low values. Put shortly:
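ARE-bla HepG2 cells treated with compounds for 16 h at 37C; this counter screen measures viability as intracellular ATP by CellTiter-Glo luminescence after 30 min at room temperature.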

A short description of experiment [9]: qHTS assay for cell viability of HEK293 cells (AID 743288). Also: % is scaled to controls: 0 for no effect and ±100 for the full control effect; nearly all actives have a fitted effect of over 50% in size. The settings on record: ATP luminescence (CellTiter-Glo), 18 h, hits give low values. Put shortly:
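Total intracellular ATP, measured with a luciferase-coupled reagent, indicates the number of viable HEK293 cells. Exposure to test chemicals lasts 18 h at 37 C in 1,536-well format at 2,000 cells/well.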

A short description of experiment [10]: qHTS assay for cell viability of the p53RE-bla HCT-116 cell line (AID 743292). Also: % is scaled to controls: 0 for no effect and ±100 for the full control effect; nearly all actives have a fitted effect of over 55% in size. Put shortly:
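ATP-based luminescent viability (CellTiter-Glo, 30 min RT) after 16 h compound treatment at 37 C of p53RE-bla HCT-116 cells, seeded at 4,000 cells/well and rested 5 h before dosing.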

As to `Cc1cn2cc(CC(=O)N3CCC4(CC3)CN(Cc3ccc(-n5nccn5)cc3Cl)C4)nc2s1`, the Potency result in experiment [1], in experiment [2] and in experiment [3] was “inactive” each time.

On to `CC(=O)O[C@@H]1[C@H](OC(C)=O)C[C@@]2(C)C(CC[C@@H](C)[C@]23Cc2c(O)cc4c(c2O3)CN([C@@H](CCC(=O)O)C(=O)O)C4=O)C1(C)C` (stereo partly specified), for which the Potency result in [1], in experiment [2] and in experiment [3] was “inactive” each time.

For `Cc1ccc(Nc2nnc(-c3ccc([N+](=O)[O-])cc3)o2)cc1Cl`, the Potency entry in experiment [1], in [2] and in experiment [3] was “inactive” in each case.

For the molecule `CC(=O)c1ccc(O[C@@H]2O[C@H](CO[C@@H]3OC[C@@H](O)[C@H](O)[C@H]3O)[C@@H](O)[C@H](O)[C@H]2O)cc1`, the Potency result in experiment [1], in [2] and in [3] was “inactive” in each case.

`CCCNCCOc1ccc(NC(=O)c2c[nH]c3c2C(=O)CCC3)cc1F`: the Potency result in experiment [1], in experiment [2] and in [3] was “inactive” each time.

Take `C=C1C[C@]23C[C@@]1(O)CC[C@H]2[C@@]12C=C[C@H](O)[C@@](C)(C(=O)O1)[C@H]2[C@@H]3C(=O)O`: the max response was -2.22% in experiment [4], 2.88% in [8] and 3.04% in experiment [9]. In addition, the molecule was classed as inactive in experiment [5], in experiment [6], in [7] and in experiment [10]. Moreover, the Potency entry in experiment [1], in [2] and in experiment [3] was “inactive” throughout.

Turning to `C=CC(C)(CCC=C(C)C)O[C@@H]1O[C@H](CO)[C@@H](O)[C@H](O)[C@H]1O` (stereo partly specified), the Potency result in [1], in experiment [2] and in experiment [3] was “inactive” each time.

On to `CC(=O)OC[C@]12[C@H](OC(C)=O)[C@H](OC(=O)c3ccccc3)[C@@H]3[C@@H](OC(C)=O)[C@]1(OC3(C)C)[C@H](C)C[C@H](OC(=O)c1ccccc1)[C@@H]2OC(=O)c1ccccc1`, for which the Potency result in [1], in [2] and in experiment [3] was “inactive” in each case.

With `COc1cc(O)cc2c1C(=O)OC(C)CCCCCCC2` (stereo unspecified), the Potency entry in [1] is “inactive”. The results for the Potency in experiment [2] and in [3] were 20 µM (active) and 14.1 µM (active), respectively.

Turning to `O=C(CCc1ccccc1)c1c(O)c([C@@H]2O[C@H](CO)[C@@H](O)[C@H](O)[C@H]2O)c(O)c([C@@H]2O[C@H](CO)[C@@H](O)[C@H](O)[C@H]2O)c1O`, the Potency result in experiment [1], in [2] and in experiment [3] was “inactive” in each case.

For `CC(=O)OCC(Cc1ccccc1)NC(=O)C(Cc1ccccc1)NC(=O)c1ccccc1` (stereo unspecified), the Potency result in experiment [1], in experiment [2] and in [3] was “inactive” each time.

Take `O=[N+]([O-])c1cc(Cl)ccc1S(=O)(=O)N1CCN(Cc2ccccc2)CC1`: the Potency entry in [1], in experiment [2] and in experiment [3] was “inactive” throughout.

On to `COC(=O)C[C@H]1C(C)(C)[C@H](OC(=O)C(C)C)C2CC3=C4CC(=O)O[C@@H](c5ccoc5)[C@]4(C)CCC3[C@@]1(C)C2=O` (stereo partly specified), for which the Potency entry in [1], in experiment [2] and in [3] was “inactive” in each case.

With `CC1=C2C(=O)C=C(CO[C@@H]3O[C@H](CO)[C@@H](O)[C@H](O)[C@H]3O)[C@@H]2[C@H]2OC(=O)[C@H](C)[C@@H]2CC1`, the Potency entry in experiment [1], in [2] and in [3] was “inactive” each time.

For the molecule `C[C@@H]1C[C@@H](O)[C@@]23CO[C@]2(CO)CCC[C@@H]3[C@@]12C[C@@H](c1ccoc1)OC2=O`, the Potency result in experiment [1], in experiment [2] and in [3] was “inactive” each time.

As to `CC(O)CCc1ccc(O[C@@H]2O[C@H](CO)[C@@H](O)[C@H](O)[C@H]2O)cc1` (stereo partly specified), the Potency result in [1], in experiment [2] and in [3] was “inactive” in each case.

Consider `C[C@@H]1O[C@@H](O[C@@H]2[C@@H](O)[C@H](O[C@@H]3[C@@H](O)[C@@H](O)[C@H](O[C@H]4[C@H](OC(=O)[C@]56CCC(C)(C)C[C@H]5C5=CCC7[C@@]8(C)C[C@H](O)[C@H](O[C@@H]9O[C@H](C(=O)O)[C@@H](O)[C@H](O)[C@H]9O)[C@@](C)(CO)C8[C@H](O)C[C@@]7(C)[C@]5(C)C[C@H]6O)O[C@@H](CO)[C@@H]4O)O[C@H]3C)OC[C@H]2O)[C@H](O)[C@H](O)[C@H]1O` (stereo partly specified), for which the activity change, negative = cytotoxicity in experiment [1] was 8.82% [at 9.29 µM]. Moreover, in [2], the activity change, negative = inhibition is 24.9% [at 19.1 µM]. The Potency entry in experiment [3] was “inactive”.

As for `O=C(O)c1ccnc(-c2cc(C(=O)NCCc3ccccc3)ccn2)c1`, the Potency entry in experiment [1], in [2] and in experiment [3] was “inactive” in each case.

In the case of `C/C=C1/[C@H](O[C@@H]2O[C@H](CO)[C@@H](O)[C@H](O)[C@H]2O)OC=C2C(=O)O[C@@H]3C[C@@H](C(C)CO)[C@H](COC(=O)C[C@H]21)[C@H]3C` (stereo partly specified), the Potency entry in experiment [1], in experiment [2] and in experiment [3] was “inactive” each time.

As to `C=C1CC23CC1CCC2C12OC(=O)C(C)(C(O)CC1O)C2C3C(=O)O` (stereo unspecified), the Potency result in experiment [1], in experiment [2] and in experiment [3] was “inactive” each time.

In the case of `C/C=C/C=C/C(=O)OC1CC/C=C/C(O)C(O)C(CCC)OC1=O` (stereo unspecified), the Potency result in [1] and in experiment [3] was “inactive” throughout.

For `O=C(OC[C@H]1O[C@H](O[C@]2(CO)O[C@H](CO)[C@@H](O)[C@@H]2O)[C@H](O)[C@@H](O)[C@@H]1O)c1ccc(O)cc1`, the Potency result in experiment [1] and in experiment [3] was “inactive” in each case.
